Laboratory results as given in PubChem BioAssay AID1159580 (chemical genetic matrix, 2015).
Out of some 5,500 compounds screened, about 2,000 (36%) were called active. Inconclusive results (about 18%) are left out. Cut-off read from the data, not from the text of the source: active = normalized growth mostly below about 0.91 (no sharp cut-off); inconclusive = no clear call, values can overlap the other calls; inactive = mostly above about 0.92. Some of the results follow.

Assay: chemical genetic growth profiling, strain panel (AID 1159580);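 note: tested at 20 µM; growth read once vehicle control cultures reached saturation at 30 °C; 1 = growth at the plate median or of vehicle wells; lower values mean less growth of the strain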
Details: S. cerevisiae deletion strains, growth OD

Measured: normalized growth

O=C(/C=C/c1ccc(O)cc1)c1ccccc1O
active: locus YAL021C, strain ccr4, active compounds read low 0.762 | locus YAL026C, strain drs2, active compounds read low 0.359 | locus YAL030W, strain snc1, active compounds read low 0.359 | locus YBL061C, strain skt5, active compounds read low 0.366 | locus YBR009C, strain hhf1, active compounds read low 0.25 | locus YBR023C, strain chs3, active compounds read low 0.452 | locus YBR171W, strain sec66, active compounds read low 0.774 | locus YBR231C, strain swc5, active compounds read low 0.382 | locus YBR279W, strain paf1, active compounds read low 0.423 | locus YCL011C, strain gbp2, active compounds read low 0.366 | locus YCL016C, strain dcc1, active compounds read low 0.446 | locus YCL061C, strain MRC1, active compounds read low 0.484 | locus YCL069W, strain vba3, active compounds read low 0.256 | locus YCR088W, strain abp1, active compounds read low 0.639 | locus YDL005C, strain med2, active compounds read low 0.759 | locus YDL040C, strain nat1, active compounds read low 0.683 | locus YDR001C, strain nth1, active compounds read low 0.552 | locus YDR069C, strain doa4, active compounds read low 0.859 | locus YDR137W, strain rgp1, active compounds read low 0.255 | locus YDR159W, strain sac3, active compounds read low 0.305 | locus YDR195W, strain ref2 1.15 [resistant] | locus YDR297W, strain sur2, active compounds read low 0.554 | locus YDR334W, strain swr1, active compounds read low 0.301 | locus YDR335W, strain msn5, active compounds read low 0.382 | locus YDR392W, strain spt3, active compounds read low 0.103 | locus YEL003W, strain gim4, active compounds read low 0.236 | locus YEL037C, strain rad23, active compounds read low 0.667 | locus YEL061C, strain CIN8 (second series), active compounds read low 0.175 | locus YER015W, strain faa2, active compounds read low 0.469 | locus YER016W, strain bim1, active compounds read low 0.478 | locus YER111C, strain swi4, active compounds read low 0.126 | locus YER155C, strain BEM2 (second series), active compounds read low 0.128 | locus YFR010W, strain ubp6, active compounds read low 0.768 | locus YGL167C, strain pmr1, active compounds read low 0.703 | locus YGL173C, strain kem1, active compounds read low 0.585 | locus YGL227W, strain vid30, active compounds read low 0.169 | locus YGL240W, strain doc1, active compounds read low 0.453 | locus YGL253W, strain hxk2, active compounds read low 0.2 | locus YHR013C, strain ard1, active compounds read low 0.441 | locus YHR027C, strain rpn1, active compounds read low 0.624 | locus YHR030C, strain SLT2, active compounds read low 0.0955 | locus YHR079C, strain IRE1, active compounds read low 0.119 | locus YHR142W, strain chs7, active compounds read low 0.14 | locus YJL092W, strain hpr5, active compounds read low 0.586 | locus YJL095W, strain BCK1 (second series), active compounds read low 0.202 | locus YJL095W, strain BCK1, active compounds read low 0.105 | locus YJL115W, strain asf1, active compounds read low 0.684 | locus YJL129C, strain trk1, active compounds read low 0.463 | locus YJL154C, strain vps35, active compounds read low 0.582 | locus YJL164C, strain tpk1, active compounds read low 0.275 | locus YJL166W, strain qcr8, active compounds read low 0.228 | locus YJL187C, strain SWE1, active compounds read low 0.355 | locus YJR066W, strain TOR1, active compounds read low 0.0115 | locus YKL160W, strain elf1, active compounds read low 0.229 | locus YKR026C, strain gcn3, active compounds read low 0.759 | locus YKR091W, strain srl3, active compounds read low 0.71 | locus YLL001W, strain dnm1, active compounds read low 0.488 | locus YLL026W, active compounds read low 0.325 | locus YLL041C, strain sdh2, active compounds read low 0.499 | locus YLR027C, strain aat2, active compounds read low 0.271 | locus YLR113W, strain HOG1, active compounds read low 0.125 | locus YLR221C, strain rsa3, active compounds read low 0.229 | locus YLR258W, strain gsy2, active compounds read low 0.426 | locus YLR262C, strain YPT6 (second series), active compounds read low 0.301 | locus YLR320W, strain mms22, active compounds read low 0.145 | locus YLR342W, strain FKS1, active compounds read low 0.315 | locus YLR357W, strain rsc2, active compounds read low 0.726 | locus YLR370C, strain arc18, active compounds read low 0.713 | locus YLR384C, strain iki3, active compounds read low 0.761 | locus YML120C, strain ndi1, active compounds read low 0.246 | locus YMR058W, strain fet3, active compounds read low 0.383 | locus YMR125W, strain sto1, active compounds read low 0.171 | locus YMR129W, active compounds read low 0.656 | locus YMR205C, strain PFK2, active compounds read low 0.248 | locus YMR231W, strain pep5, active compounds read low 0.529 | locus YNL071W, strain lat1, active compounds read low 0.0982 | locus YNL183C, strain NPR1, active compounds read low 0.00476 | locus YNL209W, strain ssb2, active compounds read low 0.652 | locus YNL248C, strain rpa49, active compounds read low 0.379 | locus YNL322C, strain KRE1 (second series), active compounds read low 0.506 | locus YNR049C, strain mso1, active compounds read low 0.569 | locus YOR001W, strain rrp6, active compounds read low 0.385 | locus YOR070C, strain gyp1, active compounds read low 0.331 | locus YOR080W, strain dia2, active compounds read low 0.766 | locus YOR083W, strain WHI5, active compounds read low 0.366 | locus YOR106W, strain vam3, active compounds read low 0.321 | locus YOR231W, strain MKK1, active compounds read low 0.102 | locus YOR265W, strain rbl2, active compounds read low 0.584 | locus YOR270C, strain vph1, active compounds read low 0.285 | locus YOR290C, strain snf2, active compounds read low 0.214 | locus YPL051W, strain arl3, active compounds read low 0.325 | locus YPL078C, strain atp4, active compounds read low 0.256 | locus YPL106C, strain sse1, active compounds read low 0.609 | locus YPL240C, strain hsp82, active compounds read low 0.325 | locus YPL256C, strain CLN2, active compounds read low 0.103
